Records with an inconclusive call do not appear. Activity calls are given as the source filed them. Unless noted, calls follow the shape of the full dose curve.
Key:
[1] = qHTS assay to identify small molecule agonists of the sonic hedgehog signaling (Shh) pathway (AID 1259368);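 also: NIH/3T3-derived 3T3Gli1-Luc cells carrying a stable Gli1-driven firefly luciferase reporter; series mostly up to about 92 µM; nearly all actives have a fitted effect of over 15% in size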
Procedure, shortened: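 Steps: seed 3T3 Gli1-Luc cells, incubate 4 hr at 37 C, pin-transfer compounds in DMSO alongside a positive control, incubate 24 hr, add luciferase detection reagent, wait 30 min at room temperature, read luminescence.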

[2] = qHTS assay to identify small molecule antagonists of the sonic hedgehog signaling (Shh) pathway (AID 1259369); also: nearly all actives have a fitted effect of over 45% in size
Procedure, shortened: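 Inhibition of Shh signalling is measured as reduced Gli1-response-element firefly luciferase output in an NIH/3T3-derived stable reporter clone stimulated with conditioned medium for 24hr.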

[3] = molecular target: Estrogen receptor beta (Homo sapiens) (UniProt Q92731); assay: qHTS assay to identify small molecule agonists of the estrogen receptor beta (ER-beta) signaling pathway (AID 1259377; active = well fitted activation curve with a large enough effect in the signal ratio in the repeat runs, not every such curve was filed as active; the % refers to the signal ratio)
Sequence of Estrogen receptor beta (Homo sapiens) (Q92731 whole entry, looked up): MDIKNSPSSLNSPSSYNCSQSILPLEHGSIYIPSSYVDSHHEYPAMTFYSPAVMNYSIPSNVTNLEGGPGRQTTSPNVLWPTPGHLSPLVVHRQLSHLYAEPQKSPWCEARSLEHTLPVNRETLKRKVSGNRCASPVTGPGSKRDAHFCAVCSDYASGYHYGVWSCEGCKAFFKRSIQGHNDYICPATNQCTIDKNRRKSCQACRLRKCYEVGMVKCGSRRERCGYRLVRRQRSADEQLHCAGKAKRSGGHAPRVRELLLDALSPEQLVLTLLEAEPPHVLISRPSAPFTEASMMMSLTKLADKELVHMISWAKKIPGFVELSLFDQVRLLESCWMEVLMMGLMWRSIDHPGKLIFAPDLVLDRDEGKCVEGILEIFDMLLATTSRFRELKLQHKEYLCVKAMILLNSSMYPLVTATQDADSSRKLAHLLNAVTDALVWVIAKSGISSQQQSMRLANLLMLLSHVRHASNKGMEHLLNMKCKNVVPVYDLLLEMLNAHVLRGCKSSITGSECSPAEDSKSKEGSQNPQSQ
Procedure, shortened: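 ER-beta-UAS-bla HEK293T (GripTite) cells carrying a UAS-driven beta-lactamase reporter, in medium with 2% charcoal-stripped FBS, were exposed to compounds for 16 hr at 37C; LiveBLAzer B/G FRET substrate was then added and fluorescence read after 2 hours at room temperature.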

[4] = molecular target: Estrogen receptor beta (Homo sapiens) (UniProt Q92731); assay: qHTS assay to identify small molecule antagonists of the estrogen receptor beta (ER-beta) signaling pathway (AID 1259378; active = well fitted inhibition curve with a large enough effect in the signal ratio in the repeat runs, not every such curve was filed as active; the % refers to the signal ratio)
Procedure, shortened: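 ER-beta-UAS-bla HEK293T (GripTite) cells in 2% charcoal-stripped FBS medium were preincubated 6 hr at 37C, dosed with compound, then stimulated with 1 nM E2 (final) for 16 hr; beta-lactamase reporter read by B/G FRET fluorescence after 2 hr substrate loading.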

[5] = qHTS assay to identify small molecule agonists of the androgen receptor (AR) signaling pathway in the presence of an antagonist - cell viability counter screen (AID 1259379; active = well fitted curve in the direction sought with a large enough effect in the repeat runs; an effect the other way counts as inactive or inconclusive;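 also: MDA-kb2 human breast cancer cells carrying an MMTV luciferase reporter; series mostly up to about 92 µM; nearly all actives have a fitted effect of over 25% in size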)
Procedure, shortened: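 Fluorescence from CellTiter-Fluor, added after 15 hr and read 1 hr later, gave cell viability. Cells were MDA-kb2 exposed to compounds (15 concentrations) in the presence of 3.0uM nilutamide at 37C, 0% CO2.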

[6] = qHTS assay to identify small molecule agonists of the estrogen receptor beta (ER-beta) signaling pathway - cell viability counter screen (AID 1259380; active = well fitted curve in the direction sought with a large enough effect in the repeat runs; an effect the other way counts as inactive or inconclusive; also: nearly all actives have a fitted effect of over 30% in size)
Procedure, shortened: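 Same-well viability counter screen. Cells: ER-beta-UAS-bla HEK293T, plated 6 hr before compound, in 2% charcoal-stripped FBS. Compound exposure 16 hr, 37C; viability by CellTiter-Glo luminescence after 30 min at room temperature.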

[7] = qHTS assay to identify small molecule antagonists of the estrogen receptor beta (ER-beta) signaling pathway - cell viability counter screen (AID 1259382; active = well fitted curve in the direction sought with a large enough effect in the repeat runs; an effect the other way counts as inactive or inconclusive; also: series mostly up to about 92 µM; nearly all actives have a fitted effect of over 55% in size)
Procedure, shortened: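 Following a 6 hr plating period, HEK293T cells carrying a UAS-driven beta-lactamase reporter under ER-beta control received compounds and 1nM E2 (final). After 16 hr at 37C and 2 hr substrate loading, CellTiter-Glo luminescence indicated viability.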

[8] = molecular target: Estrogen receptor (Homo sapiens) (UniProt P03372); assay: qHTS assay to identify small molecule agonists of the estrogen receptor alpha (ER-alpha) signaling pathway in the presence of an antagonist (AID 1259383); also: top concentration of the series differs between compounds; nearly all actives have a fitted effect of over 15% in size
Sequence of Estrogen receptor (Homo sapiens) (P03372 whole entry, looked up): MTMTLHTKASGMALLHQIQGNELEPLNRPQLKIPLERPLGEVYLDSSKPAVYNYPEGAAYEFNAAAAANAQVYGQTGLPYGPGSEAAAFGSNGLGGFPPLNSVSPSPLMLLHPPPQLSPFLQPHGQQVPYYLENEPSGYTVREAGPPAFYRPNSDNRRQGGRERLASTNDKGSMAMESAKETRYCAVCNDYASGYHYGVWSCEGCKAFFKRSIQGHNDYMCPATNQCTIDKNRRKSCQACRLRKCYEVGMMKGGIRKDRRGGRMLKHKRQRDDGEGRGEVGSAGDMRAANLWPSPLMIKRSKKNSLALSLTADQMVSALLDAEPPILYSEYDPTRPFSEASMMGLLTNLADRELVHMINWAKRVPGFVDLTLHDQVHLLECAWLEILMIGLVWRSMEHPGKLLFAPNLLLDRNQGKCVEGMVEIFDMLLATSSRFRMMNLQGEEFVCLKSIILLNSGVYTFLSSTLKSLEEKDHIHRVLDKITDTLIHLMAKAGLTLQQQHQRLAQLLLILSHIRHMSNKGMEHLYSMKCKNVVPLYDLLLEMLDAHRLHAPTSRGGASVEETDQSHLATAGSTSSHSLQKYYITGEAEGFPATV
Procedure, shortened: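 Cells are hormone-deprived for 5 days (charcoal-stripped FBS, no phenol red), plated for 24hr, spiked with 10.0nM ICI-182,780, then dosed at 15 concentrations. After 22hr at 37C, ONE-Glo luminescence reports ERE-luciferase activity.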

[9] = qHTS assay to identify small molecule agonists or antagonists of the thyroid stimulating hormone receptor (TSHR) signaling pathway - wild type cell line counter screen (AID 1259384)
Procedure, shortened: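 Wild-type HEK293 cells were plated 18 h at 37 C/5% CO2, pin-dosed with compound plus Ro20-1724 medium, held 30 min at room temperature, then given cAMP-d2 and anti-cAMP-cryptate; fluorescence was read after 1 h. Fifteen concentrations, triplicate.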

[10] = molecular target: Thyrotropin receptor (Homo sapiens) (UniProt P16473); assay: qHTS assay to identify small molecule antagonists of the thyroid stimulating hormone receptor (TSHR) signaling pathway (AID 1259385); also: nearly all actives have a fitted effect of over 20% in size
Sequence of Thyrotropin receptor (Homo sapiens) (P16473 whole entry, looked up): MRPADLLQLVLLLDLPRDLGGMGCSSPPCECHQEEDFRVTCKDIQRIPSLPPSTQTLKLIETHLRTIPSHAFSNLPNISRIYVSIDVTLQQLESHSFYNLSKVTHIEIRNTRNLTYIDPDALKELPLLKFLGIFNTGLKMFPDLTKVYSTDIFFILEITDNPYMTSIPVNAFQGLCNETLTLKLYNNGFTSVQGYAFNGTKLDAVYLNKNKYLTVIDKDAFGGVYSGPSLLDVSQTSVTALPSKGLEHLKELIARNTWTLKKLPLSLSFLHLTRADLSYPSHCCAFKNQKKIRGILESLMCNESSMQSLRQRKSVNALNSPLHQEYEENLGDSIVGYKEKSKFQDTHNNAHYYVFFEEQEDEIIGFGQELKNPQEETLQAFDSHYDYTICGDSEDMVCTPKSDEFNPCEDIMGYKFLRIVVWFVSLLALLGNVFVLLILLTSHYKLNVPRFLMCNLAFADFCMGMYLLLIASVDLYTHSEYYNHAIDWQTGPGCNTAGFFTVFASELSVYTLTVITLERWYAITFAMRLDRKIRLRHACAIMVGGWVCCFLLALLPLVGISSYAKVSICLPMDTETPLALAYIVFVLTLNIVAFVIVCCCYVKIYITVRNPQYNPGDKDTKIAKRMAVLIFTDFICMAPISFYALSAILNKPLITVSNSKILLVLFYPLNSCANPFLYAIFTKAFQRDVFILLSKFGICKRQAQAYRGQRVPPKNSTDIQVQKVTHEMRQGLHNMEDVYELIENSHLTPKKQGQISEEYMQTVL
Procedure, shortened: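 TSHR-HEK293 cells were plated and held 18 h at 37C/5% CO2, then given compound plus Ro20-1724 and stimulated with TSH at 1.5 ng/mL final. After 30 min at room temperature, cAMP was detected with cAMP-d2/anti-cAMP-cryptate (1 h) by fluorescence.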

[11] = qHTS assay to identify small molecule agonists of the estrogen receptor alpha (ER-alpha) signaling pathway in the presence of an antagonist - cell viability counter screen (AID 1259386; active = well fitted curve in the direction sought with a large enough effect in the repeat runs; an effect the other way counts as inactive or inconclusive;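 also: series mostly up to about 92 µM; cells exposed to compounds for 22 h at 37 °C before the viability read; nearly all actives have a fitted effect of over 30% in size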)
Procedure, shortened: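 Cells are starved of estrogens for 5 days in charcoal-stripped serum, seeded for 24hr and co-treated with ICI-182,780 (10.0nM final) and test compounds. After 22hr at 37C, viability is read as CellTiter-Fluor fluorescence.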

[12] = molecular target: Progesterone receptor (Homo sapiens) (UniProt P06401); assay: qHTS assay to identify small molecule agonists of the progesterone receptor (PR) signaling pathway (AID 1346784); also: nearly all actives have a fitted effect of over 30% in size
Sequence of Progesterone receptor (Homo sapiens) (P06401 whole entry, looked up): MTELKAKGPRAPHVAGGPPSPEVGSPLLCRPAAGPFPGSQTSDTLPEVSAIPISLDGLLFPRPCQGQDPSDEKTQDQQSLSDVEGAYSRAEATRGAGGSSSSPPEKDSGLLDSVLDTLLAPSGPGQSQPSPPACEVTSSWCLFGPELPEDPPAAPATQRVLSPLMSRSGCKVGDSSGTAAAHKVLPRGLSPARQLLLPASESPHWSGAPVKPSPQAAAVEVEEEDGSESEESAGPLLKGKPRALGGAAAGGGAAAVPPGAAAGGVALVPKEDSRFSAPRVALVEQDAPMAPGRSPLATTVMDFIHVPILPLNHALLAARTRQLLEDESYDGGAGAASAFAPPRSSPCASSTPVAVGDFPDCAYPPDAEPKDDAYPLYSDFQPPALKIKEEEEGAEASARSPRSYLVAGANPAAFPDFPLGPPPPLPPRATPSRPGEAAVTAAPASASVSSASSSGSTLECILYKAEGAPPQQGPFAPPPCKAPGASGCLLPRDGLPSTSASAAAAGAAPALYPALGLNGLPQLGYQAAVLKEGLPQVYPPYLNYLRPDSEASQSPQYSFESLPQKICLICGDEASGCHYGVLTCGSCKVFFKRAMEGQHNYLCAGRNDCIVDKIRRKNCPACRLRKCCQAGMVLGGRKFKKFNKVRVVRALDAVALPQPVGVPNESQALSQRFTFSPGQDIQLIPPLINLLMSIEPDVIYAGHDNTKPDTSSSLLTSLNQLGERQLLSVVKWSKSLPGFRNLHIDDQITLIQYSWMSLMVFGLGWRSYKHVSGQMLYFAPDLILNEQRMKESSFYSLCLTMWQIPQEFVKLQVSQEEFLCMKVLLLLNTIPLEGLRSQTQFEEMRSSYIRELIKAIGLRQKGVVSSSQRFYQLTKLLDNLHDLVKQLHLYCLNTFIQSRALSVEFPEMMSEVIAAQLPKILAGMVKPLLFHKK
Procedure, shortened: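 PR-UAS-bla HEK 293T cells carrying a UAS-driven beta-lactamase reporter were seeded in medium with 2% charcoal-stripped FBS, preincubated 6 hr at 37C, then exposed to compounds in DMSO for 16 hr; agonism was read by LiveBLAzer B/G FRET fluorescence.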

[13] = molecular target: Progesterone receptor (Homo sapiens) (UniProt P06401); assay: qHTS assay to identify small molecule antagonists of the progesterone receptor (PR) signaling pathway (AID 1346795; active = well fitted inhibition curve with a large enough effect in the signal ratio in the repeat runs, not every such curve was filed as active; the % refers to the signal ratio)
Procedure, shortened: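 PR-UAS-bla HEK293T cells carrying a UAS-driven beta-lactamase reporter were plated in medium with 2% charcoal-stripped FBS and rested 6 hr at 37C. Compounds were added with 1 nM R5020 (final) for 16 hr, then FRET substrate loaded 2 hr at room temperature.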

[14] = qHTS assay to identify small molecule antagonists of the progesterone receptor (PR) signaling pathway - cell viability counter screen (AID 1346798; active = well fitted curve in the direction sought with a large enough effect in the repeat runs; an effect the other way counts as inactive or inconclusive; also: series mostly up to about 92 µM; nearly all actives have a fitted effect of over 50% in size)
Procedure, shortened: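 PR-UAS-bla HEK293T cells in medium with 2% charcoal-stripped FBS were treated with compounds plus R5020 for 16 hr at 37C. Cell viability was then read by CellTiter-Glo luminescence after 30 min at room temperature in the same wells.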

[15] = qHTS assay to identify small molecule agonists of the progesterone receptor (PR) signaling pathway - cell viability counter screen (AID 1346799); also: nearly all actives have a fitted effect of over 45% in size
Procedure, shortened: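 PR-UAS-bla HEK293T cells, 3,000 per well in medium with 2% charcoal-stripped FBS, were preincubated 6 hr at 37C, then exposed to compounds for 16 hr; viability was read as CellTiter-Glo luminescence after 30 min at room temperature.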

[16] = qHTS assay to identify small molecule antagonists of the TGF-beta/Smad signaling pathway - cell viability counter screen (AID 1346824; active = well fitted curve in the direction sought with a large enough effect in the repeat runs; an effect the other way counts as inactive or inconclusive; also: nearly all actives have a fitted effect of over 50% in size)
Procedure, shortened: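 SBE-bla HEK 293T cells were plated overnight at 37 C, then given compounds in DMSO plus TGF-beta1 (added as 0.25 ng/mL solution) for 5 hr. After the bla read, CellTiter-Glo was added to the same wells and luminescence read after 30 min at room temperature.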

[17] = qHTS assay to identify small molecule agonists of the TGF-beta/Smad signaling pathway - cell viability counter screen (AID 1346829; active = well fitted curve in the direction sought with a large enough effect in the repeat runs; an effect the other way counts as inactive or inconclusive; also: top concentration of the series differs between compounds; nearly all actives have a fitted effect of over 45% in size)
Procedure, shortened: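 Compound-treated SBE-bla HEK 293T cells (5 hr, 37 C) were assessed for viability with CellTiter-Glo in parallel with the reporter read.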

[18] = qHTS assay to identify small molecule agonists of the TGF-beta/Smad signaling pathway (AID 1346859; active = well fitted activation curve with a large enough effect in the signal ratio in the repeat runs, not every such curve was filed as active; the % refers to the signal ratio; also: series mostly up to about 77 µM)
Procedure, shortened: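 HEK 293T cells stably carrying a beta-lactamase reporter driven by the Smad binding element were seeded overnight, exposed to DMSO-dissolved compounds for 5 hr at 37 C, 5% CO2, then loaded with FRET substrate for 2 hr at room temperature.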

[19] = molecular target: Thyrotropin-releasing hormone receptor (Homo sapiens) (UniProt P34981); assay: qHTS assay to identify small molecule antagonists of the thyrotropin-releasing hormone receptor (TRHR) signaling pathway (AID 1346877; active = well fitted inhibition curve with a large enough effect in the repeat runs, not every such curve was filed as active; also: series mostly up to about 51 µM)
Sequence of Thyrotropin-releasing hormone receptor (Homo sapiens) (P34981 whole entry, looked up): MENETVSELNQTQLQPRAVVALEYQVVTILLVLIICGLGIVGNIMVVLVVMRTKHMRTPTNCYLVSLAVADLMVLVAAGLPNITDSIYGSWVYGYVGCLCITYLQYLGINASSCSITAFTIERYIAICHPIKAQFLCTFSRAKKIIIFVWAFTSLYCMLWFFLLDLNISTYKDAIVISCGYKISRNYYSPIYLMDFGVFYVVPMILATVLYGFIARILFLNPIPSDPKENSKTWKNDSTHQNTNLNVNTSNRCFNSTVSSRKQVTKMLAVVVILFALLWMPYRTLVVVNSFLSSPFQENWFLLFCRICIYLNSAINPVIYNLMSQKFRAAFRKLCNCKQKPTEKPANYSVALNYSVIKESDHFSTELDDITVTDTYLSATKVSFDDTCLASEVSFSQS
Procedure, shortened: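 Cells (TRHR-HEK293) are plated and kept 18 h at 37 °C/5% CO2. A calcium-sensitive dye is added for 2 h, compound follows for 5 min at room temperature, and TRH is then given at 1 nM final.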

[20] = molecular target: Androgen receptor (Homo sapiens) (UniProt P10275); assay: qHTS assay to identify small molecule agonists of the androgen receptor (AR) signaling pathway in the presence of an antagonist (AID 1259381); also: nearly all actives have a fitted effect of over 15% in size
Sequence of Androgen receptor (Homo sapiens) (P10275 whole entry, looked up): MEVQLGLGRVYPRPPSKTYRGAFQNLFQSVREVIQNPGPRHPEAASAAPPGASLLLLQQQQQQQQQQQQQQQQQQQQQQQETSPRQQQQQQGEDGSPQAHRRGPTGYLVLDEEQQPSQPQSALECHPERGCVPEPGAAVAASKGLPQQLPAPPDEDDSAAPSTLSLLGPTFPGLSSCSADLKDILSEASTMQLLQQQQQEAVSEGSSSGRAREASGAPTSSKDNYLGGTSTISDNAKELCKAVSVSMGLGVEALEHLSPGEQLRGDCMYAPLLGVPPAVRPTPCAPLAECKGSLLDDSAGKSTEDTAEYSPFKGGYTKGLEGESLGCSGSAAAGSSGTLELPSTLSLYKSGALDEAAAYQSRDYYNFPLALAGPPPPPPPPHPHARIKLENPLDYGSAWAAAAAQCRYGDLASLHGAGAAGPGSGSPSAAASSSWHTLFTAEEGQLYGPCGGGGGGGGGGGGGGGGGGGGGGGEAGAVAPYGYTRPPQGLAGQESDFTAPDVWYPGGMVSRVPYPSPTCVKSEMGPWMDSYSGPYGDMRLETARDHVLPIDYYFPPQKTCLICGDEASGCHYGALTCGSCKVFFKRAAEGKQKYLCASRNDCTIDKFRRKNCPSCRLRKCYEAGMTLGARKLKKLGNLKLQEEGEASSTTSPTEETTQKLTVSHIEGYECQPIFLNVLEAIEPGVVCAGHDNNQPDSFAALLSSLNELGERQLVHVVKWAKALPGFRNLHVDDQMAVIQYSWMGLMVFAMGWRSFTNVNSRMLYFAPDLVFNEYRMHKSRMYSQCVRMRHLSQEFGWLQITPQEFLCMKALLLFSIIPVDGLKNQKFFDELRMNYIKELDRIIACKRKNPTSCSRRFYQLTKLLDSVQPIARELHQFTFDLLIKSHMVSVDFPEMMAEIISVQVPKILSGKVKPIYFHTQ
Procedure, shortened: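 Cells are MDA-kb2 (human breast carcinoma, MMTV-luc, AR/GR responsive). Nilutamide is present at 3.0uM final throughout; compounds are added at 15 concentrations and incubated 16hr at 37C before ONE-Glo luminescence detection.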
% is scaled to controls: 0 for no effect and ±100 for the full control effect.

O=C(O)C1CCC1
inactive: Potency [1] | Potency [2] | outcome [3] | Potency [4] | Potency [5] | Potency [6] | Potency [7] | Potency [8] | outcome [9] | Potency [10] | outcome [11] | Potency [12] | Potency [13] | Potency [14] | Potency [15] | outcome [16] | outcome [17] | outcome [18] | outcome [19]

CCCC(C)CO (centres undefined)
inactive: Potency [1] | Potency [2] | outcome [3] | Potency [4] | Potency [5] | Potency [6] | Potency [20] | Potency [7] | outcome [9] | Potency [10] | outcome [11] | Potency [12] | Potency [13] | Potency [14] | Potency [15] | outcome [16] | outcome [17] | outcome [18]

CC(C)(C)N(CCO)CCO
inactive: Potency [1] | Potency [2] | outcome [3] | Potency [4] | Potency [5] | Potency [6] | Potency [8] | outcome [9] | Potency [10] | outcome [11] | Potency [12] | Potency [13] | Potency [14] | Potency [15] | outcome [16] | outcome [17] | outcome [18] | outcome [19]

COc1nc(C)nc(N)n1
inactive: Potency [1] | Potency [2] | outcome [3] | Potency [4] | Potency [5] | Potency [6] | Potency [8] | outcome [9] | Potency [10] | outcome [11] | Potency [12] | Potency [13] | Potency [14] | Potency [15] | outcome [17] | outcome [18] | outcome [19]

Cc1nccn1CC1CCc2c(c3ccccc3n2C)C1=O (centres undefined)
inactive: Potency [1] | Potency [2] | outcome [3] | Potency [4] | Potency [5] | Potency [6] | Potency [7] | outcome [9] | outcome [11] | Potency [12] | Potency [13] | Potency [14] | Potency [15] | outcome [16] | outcome [17] | outcome [18] | outcome [19]

O=C(O)c1ccc[n+]([O-])c1
inactive: Potency [1] | Potency [2] | outcome [3] | Potency [4] | Potency [5] | Potency [20] | Potency [8] | outcome [9] | Potency [10] | outcome [11] | Potency [12] | Potency [13] | Potency [14] | Potency [15] | outcome [16] | outcome [17] | outcome [18] | outcome [19]

NC(=S)Nc1cccc2ccccc12
inactive: activity change [1] -0.099% [at 8.39 µM, active compounds read high] | activity change, negative = inhibition [2] 0.0462% [at 8.39 µM] | activation [3] -0.309% [at 8.39 µM] | activity, negative = inhibition [4] -5.64% [at 8.39 µM] | activity change, negative = cytotoxicity [5] -0.514% [at 8.39 µM] | activity change, negative = cytotoxicity [7] 8.83% [at 8.39 µM] | cAMP activity change [9] 4.82% [at 8.39 µM] | activity change, negative = inhibition [10] 2.83% [at 8.39 µM] | activity change, negative = cytotoxicity [11] 0.0918% [at 8.39 µM] | activation [12] -0.12% [at 8.39 µM] | activity change, negative = inhibition [13] -2.03% [at 8.39 µM] | activity change, negative = cytotoxicity [14] -13.4% [at 8.39 µM] | activity change, negative = cytotoxicity [15] -0.848% [at 8.39 µM] | viability change, negative = cytotoxic [16] 11.5% [at 6.97 µM] | activity change, negative = cytotoxicity [17] -4.69% [at 6.97 µM] | activation [18] -0.913% [at 6.97 µM] | activity, negative = inhibition [19] -0.447% [at 4.65 µM]

— PubChem BioAssay (Tox21)
